Screens (PubChem BioAssay)
GLP-1R inv ag: qHTS of GLP-1 Receptor Inverse Agonists (Inhibition Mode); Glucagon-like peptide 1 receptor (Homo sapiens), P43220; HEK293 GLP-1R CRE-luciferase, luminescence, 24 h; GLP-1R form is constitutively active; Potency, µM (highest dose often 38.3 µM), for the others: at the top dose activity change, negative = inhibition, hits mostly inhibitors; 1.6% of 410,000 active; also: % is scaled to controls: 0 for no effect and ±100 for the full control effect; nearly all actives have a fitted effect of over 55% in size
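Constitutively active GLP-1R drives a cAMP-responsive luciferase in stably transfected HEK293 cells; test compounds are added after overnight (12 h) attachment and left 24 hr, and signal loss in luminescence marks inhibition.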
GLP1R ag: qHTS of GLP-1 Receptor Agonists. AID 624172, 2012. HEK293 GLP-1R CRE-luciferase, luminescence, 4-6 h; cells express a hypersensitive GLP-1R form. Glucagon-like peptide 1 receptor (Homo sapiens), P43220. 0.007% of 380,000 active. Potency, µM (series often up to 45.6 µM), without a hit: top-dose activation, actives largely listed as activators; also: % of control where 0% means no effect
PTHR1 agonist: qHTS for PTHR1 Agonists: Primary Screen; Parathyroid hormone/parathyroid hormone-related peptide receptor (Homo sapiens), Q03431; HEK293 GP2 PTHR1 cells, GloSensor cAMP luminescence, 1 h; Potency, µM (titrated, usually from 115 µM), for the others: at the highest dose activation, most hits filed as activators; 0.075% of 410,000 active; AID 743266, 2014; also: nearly all actives have a fitted effect of over 55% in size
Target sequence (Q03431 whole entry, looked up): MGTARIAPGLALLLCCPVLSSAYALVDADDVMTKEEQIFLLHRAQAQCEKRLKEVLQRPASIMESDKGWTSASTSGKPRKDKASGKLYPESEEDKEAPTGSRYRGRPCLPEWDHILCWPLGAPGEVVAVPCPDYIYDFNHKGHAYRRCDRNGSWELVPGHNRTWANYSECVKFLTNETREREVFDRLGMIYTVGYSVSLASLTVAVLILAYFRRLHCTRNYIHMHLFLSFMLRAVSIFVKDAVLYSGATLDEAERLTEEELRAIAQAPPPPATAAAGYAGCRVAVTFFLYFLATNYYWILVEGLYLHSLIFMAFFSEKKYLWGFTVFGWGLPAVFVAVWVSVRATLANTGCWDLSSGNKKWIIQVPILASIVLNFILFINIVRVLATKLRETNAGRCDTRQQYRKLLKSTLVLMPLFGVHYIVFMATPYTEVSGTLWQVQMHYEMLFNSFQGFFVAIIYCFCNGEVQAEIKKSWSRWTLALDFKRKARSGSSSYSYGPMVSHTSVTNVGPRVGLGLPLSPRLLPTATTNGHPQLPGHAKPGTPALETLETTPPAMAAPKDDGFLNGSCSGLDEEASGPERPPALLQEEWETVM
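HEK-293-derived GP2 cells expressing PTHR1 and a GloSensor cAMP reporter, 3,000/well, plated overnight, given luciferin plus IBMX (each 0.5 mM as added) for 1 h at 37 °C, then compound for 1 h at 37 °C. Luminescence was read after 15 min at room temperature.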
RGS4 inh: Inhibitors of Regulator of G Protein Signaling (RGS) 4: qHTS; 0.039% of 390,000 active; AID 504845, 2011; Transcreener GDP fluorescence polarization, RGS4-accelerated GTP hydrolysis; Regulator of G-protein signaling 4 (Homo sapiens), P49798; Potency, µM (highest dose often 114 µM), inactives show at the top dose activity change, negative = inhibition, actives largely listed as inhibitors; also: % is scaled to controls: 0 for no effect and ±100 for the full control effect; nearly all actives have a fitted effect of over 75% in size
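MLSMR compounds (23 nl, pin-transferred) preincubated 10 min at room temperature with a 500nM (2x) first reagent, then RGS4 at 900nM (2x) plus Transcreener GDP mix added; fluorescence polarization (620/688 nm) read before and after 90 min at 30 °C.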
HEK293 tox: qHTS of GLP-1 Receptor Inverse Agonists: Cytotox Screen; HEK293 cAMP-luciferase reporter cells, luminescence, 24 h; Potency, µM (titrated, usually from 38.3 µM), inactives show top-dose activity change, negative = inhibition, most hits filed as inhibitors; 0.13% of 410,000 active;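 also: loss of luciferase light is scored as toxicity; % is scaled to controls: 0 for no effect and ±100 for the full control effect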
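A 23 nL compound transfer followed 12 hours of cell culture at 37 deg C; exposure then lasted 24 hr. Luciferase assay detection reagent was dispensed and plates read for luminescence after a 12 min room-temperature wait.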
* hit, by the source's call; i = inactive; u = inconclusive; x = not tested or not shown; [ ] = another dose, or the depositor's remark. Most compounds without a hit are left out; they make up all but 1.7% or so of the library. Calls follow the shape of the dose curve; as a rule, active = well fitted curve in the direction sought with a large enough effect; inconclusive = small, poorly fitted or top-dose-only effect, or another doubt; inactive = no such curve, though single readings can be large; an effect the other way counts as inactive or inconclusive. Potency is read from the fitted curve at half-maximal effect.

SMILES	GLP-1R inv ag	GLP1R ag	PTHR1 agonist	RGS4 inh	HEK293 tox
COc1ccc(Cl)cc1NC(=O)CN(C)C(=O)c1cc2c(s1)CCCC2	5.01µM*	3.4%	-28.4%	-6.8%	u
CCCCn1c(N)c(N(CCOC)C(=O)COC(=O)COc2cc(C)c(Cl)cc2C(C)C)c(=O)[nH]c1=O	10µM*	11.1%	-7.1%	-15.1%	-12.0%
O=C(O)c1cccc(COc2ccc3c(c2)CCC3)c1	u	-6.1%	-51.7%	14.6%	0.8%
CCOc1ccc(-c2cc(C(=O)N3CCN(c4cccc(C)c4)C(C)C3)c3ccccc3n2)cc1 (stereo not given)	5.01µM*	x	-24.0%	-2.1%	-15.4%
C=C(C)COc1ccc(-c2ncnc(C(F)(F)F)c2-c2ccc(OC)cc2)c(O)c1	7.94µM*	18.4%	-10.4%	8.7%	1.6%
CCn1cc(C(=O)N2CCN(c3ccccc3F)CC2)c(=O)c2cc(S(=O)(=O)N(C)C3CCCCC3)ccc21	5.8%	-1.3%	-47.5%	8.3%	-0.5%
COc1ccc(Nc2nnc(SCc3cn4c(C)cccc4n3)s2)cc1	2.2%	2.8%	-1.1%	-14.7%	u
CCN(CC(=O)Nc1cc(S(=O)(=O)N2CCCCC2)ccc1C)Cc1ccccc1	6.31µM*	5.1%	-11.4%	-24.0%	2.4%
COc1ccc(NC(=O)Nc2ccc(F)cc2)cn1	-0.9%	3.1%	-1.4%	9.2%	-23.7%
CC(=O)N(CCC(Cc1ccccc1)c1ccc2c(c1)OCO2)Cc1ccc(Cl)cc1 (stereo not given)	11.2µM*	-2.5%	-22.5%[57.5 µM]	-3.3%	u
CCOC(=O)C1CCCCN1Cc1cccc(OCc2ccccc2)c1 (stereo not given)	10µM*	-5.6%	-10.2%	-23.2%	5.2%
Cc1ccc(C(=O)N2CCC(Cc3ccccc3)CC2)cc1[N+](=O)[O-]	10µM*	17.4%	i	3.2%	-3.4%
COc1ccc(-c2nn(-c3ccccc3)cc2/C=N/O)cc1OC	u	8.6%	-26.2%	u	0.7%
COc1ccc(C=C(C(=O)c2ccccc2)C(=O)c2ccccc2)cc1	u	-7.1%	-36.1%	x	-0.7%
O=C(NCCc1ccccc1)c1oc2ccccc2c1COc1ccccc1	3.16µM*	12.0%	-6.3%	-24.0%	16.3%
O=S(=O)(Nc1cccc2c1CCCC2)c1cccc(C(F)(F)F)c1	10µM*	5.7%	i	13.8%[11.4 µM]	-4.5%
CCOc1ccc(/C=N/NC(=O)Cc2csc(Nc3cccc(C(F)(F)F)c3)n2)c(OCC)c1	u	-5.0%	-0.6%[57.5 µM]	-14.7%	-21.0%
Cc1ccc(CNC(=O)CO/N=C/c2ccc(C(C)(C)C)cc2)cc1	u	-3.3%	-61.5%	-35.5%	-20.9%
CC1=C(C(=O)Nc2ccccc2)C(c2ccncc2)n2nc(SCc3ccccc3F)nc2N1 (stereo not given)	9.0%	-0.7%	-7.9%	-2.7%	-8.6%
CCCCOc1ccc(C(=O)NCCS(=O)(=O)N2CCN(c3ccccc3OC)CC2)cc1	10µM*	x	-95.1%	5.2%	0.7%
O=C(CCl)N1CCN(S(=O)(=O)c2ccc3ccccc3c2)CC1	10µM*	0.7%	-32.1%	-36.2%	u
CCN(CC)CCNc1cccc2sc3ccccc3c(=O)c12	-18.3%	4.5%	-3.0%	x	3.2%
CC1(C)CCC[C@]2(C)C(CS(=O)c3ccccc3)=C(C=O)CC[C@@H]12 (stereo not given in full)	2.82µM*	10.3%	-19.4%	-3.8%	-13.0%
COc1cccc(C(C)N(C)Cc2nc(COc3ccccc3)no2)c1 (stereo not given)	10µM*	9.7%	-30.0%	13.6%	5.5%
Fc1ccc(-c2nnc(NC3=NCCCCC3)o2)cc1	1µM*	-59.8%	-9.5%	1.5%	0.3%
SMILES	GLP-1R inv ag	GLP1R ag	PTHR1 agonist	RGS4 inh	HEK293 tox
CCCCn1c(N)c(N(CCOC)C(=O)CN(C)CC(=O)Nc2ccc(Cl)c(Cl)c2)c(=O)[nH]c1=O	u	-2.9%	50.1µM*	6.5%	-7.2%
CCCn1c(SCC#N)nc2c(c1=O)C1(CCCC1)Cc1ccccc1-2	u	0.5%	i	-8.6%	-12.4%
Cc1cc(C(=O)COC(=O)C2=COCCO2)c(C)n1-c1cccc(F)c1	10µM*	4.3%	-11.0%	-12.6%	2.4%
O=C(CSCc1nc2ccccc2[nH]1)Nc1ccc2ccccc2c1	0.0%	4.5%	i	-16.3%	0.2%
COc1ccc(CCNC(=O)c2cc(S(=O)(=O)N3CCCCC3)ccc2Cl)cc1	8.91µM*	6.9%	-23.2%	-0.8%	19.8%
CC(C)C[C@H](NC(=O)OC(C)(C)C)c1nnc(SCc2ccccc2)o1	8.91µM*	0.4%	-4.6%[57.5 µM]	20.8%	1.7%
O=C(Cn1cccc1C(=O)c1ccccc1)NCCCc1ccccc1	u	1.6%	i	19.6%[11.4 µM]	-6.0%
CC(C)(C)OC(=O)N(CCc1ccccc1)Cc1cccc(OCc2cccc(NC(=O)C3CCCC3)c2)c1	10µM*	18.1%	-2.5%	0.5%	-11.1%
CC(=O)c1ccc(NC(=O)c2cnn3ccccc23)cc1	2.51µM*	-6.3%	-31.3%	-17.1%	-6.3%
COc1cc(OC)cc(C(=O)Oc2c(CN3CCOCC3)cc(Cl)c3cccnc23)c1	10µM*	-0.3%	i	-9.7%	u
COc1ccc(NC(=O)C2(C)CCN2C(=O)c2ccccc2CCc2ccccc2)cc1OC (stereo not given)	u	-1.2%	-29.0%	x	u
CC(Oc1ccc(-c2ccccc2)c(F)c1)c1ccn(S(=O)(=O)c2ccc(Br)cc2)n1 (stereo not given)	7.08µM*	-1.5%	-22.4%	8.9%	-4.7%
COc1ccc(-c2c(C)nc3c(-c4ccccn4)cnn3c2N)cc1	u	11.0%	-90.2%	-12.1%	10µM*
CCC(=O)NC(NC(=S)Nc1cccc2cccnc12)C(Cl)(Cl)Cl (stereo not given)	u	-1.2%	i	-38.7%	4.9%
Cc1cn([C@H]2C[C@H](O)[C@@H](CCC(=O)NCCCc3ccccc3)O2)c(=O)[nH]c1=O	17.3%	7.2%	-24.5%	x	-5.4%
COc1cc(OC)cc(-c2nnc(SCC(=O)N(Cc3ccccc3)C(C)(C)C)o2)c1	8.91µM*	4.2%	-5.2%[57.5 µM]	7.5%	8.0%
C[C@@H]1CN([C@H](C)CO)C(=O)CCCn2nncc2CO[C@H]1CN(C)S(=O)(=O)c1ccccc1	-0.1%	-0.5%	-29.3%	x	3.8%
NC[C@@H]1O[C@@H](O[C@H]2[C@@H](O)[C@H](O[C@@H]3[C@@H](O)[C@@H](N)C[C@H](N)[C@H]3O[C@H]3O[C@H](CN)[C@@H](O)[C@@H](O)[C@H]3N)O[C@H]2CO)[C@H](N)[C@@H](O)[C@@H]1O	x	-2.3%	x	x	x
